Screening results as filed in PubChem.
The list is not random: actives were taken first. Their share in the collection is about 12%.
BAZ2B inh: BAZ2B (human) inhibition. Q9UIF8. AlphaScreen BAZ2B-H3K14Ac peptide displacement. Potency, µM (top dose mostly 114 µM), for the others: at the highest dose activity change, negative = inhibition, most hits filed as inhibitors. 360,000 tested, 4.4% active. AID 504333; also: % is scaled to controls: 0 for no effect and ±100 for the full control effect; nearly all actives have a fitted effect of over 60% in size
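AlphaScreen displacement: compounds (up to 110uM) incubated 30 min at room temperature with a preformed 50 nM BAZ2B/50 nM biotinylated H3K14Ac peptide complex in PBS pH 7.4 with Tween-20. Donor and acceptor beads at 10 ug/mL final added, 20 min light-protected before reading.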
G9a inh: inhibitors of human histone lysine methyltransferase G9a; 350,000 tested, 8.8% active; G9a H3K9 monomethylation, AlphaScreen, 2 h; Potency, µM (highest dose often 102 µM), without a hit: at the highest dose activity, negative = inhibition, usual class: inhibitors; AID 504332; also: % is scaled to controls: 0 for no effect and ±100 for the full control effect; nearly all actives have a fitted effect of over 75% in size
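Step 1: enzyme (final 20 nM) with compound, 15 min RT. Step 2: substrate peptide 500 nM and SAM 20 uM, 2 h RT. Step 3: anti-H3K9me1 antibody and AlphaScreen beads, 10 min, then plate read.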
JMJD2A Tudor: blocks the human JMJD2A Tudor domain | Potency, µM (series often up to 114 µM), inactives show top-dose activity change, negative = inhibition, actives largely listed as inhibitors | AlphaScreen JMJD2A-Tudor / H3K4me3 peptide binding | AID 504339 | O75164 | 390,000 tested, 4.4% active; also: % is scaled to controls: 0 for no effect and ±100 for the full control effect; nearly all actives have a fitted effect of over 50% in size
PLK1 PBD block: blocks phosphopeptide binding to human PLK1 polo-box domain | 360,000 tested, 2.8% active | AID 720504 | Potency, µM, without a hit: max response, negative = inhibition, most hits filed as inhibitors | Plk1 PBD binding of FITC phosphopeptide, fluorescence polarization | P53350; also: series mostly up to about 57 µM; % is scaled to controls: 0 for no effect and ±100 for the full control effect; nearly all actives have a fitted effect of over 65% in size
Target sequence (P53350 whole entry, looked up, the tested form may be a part): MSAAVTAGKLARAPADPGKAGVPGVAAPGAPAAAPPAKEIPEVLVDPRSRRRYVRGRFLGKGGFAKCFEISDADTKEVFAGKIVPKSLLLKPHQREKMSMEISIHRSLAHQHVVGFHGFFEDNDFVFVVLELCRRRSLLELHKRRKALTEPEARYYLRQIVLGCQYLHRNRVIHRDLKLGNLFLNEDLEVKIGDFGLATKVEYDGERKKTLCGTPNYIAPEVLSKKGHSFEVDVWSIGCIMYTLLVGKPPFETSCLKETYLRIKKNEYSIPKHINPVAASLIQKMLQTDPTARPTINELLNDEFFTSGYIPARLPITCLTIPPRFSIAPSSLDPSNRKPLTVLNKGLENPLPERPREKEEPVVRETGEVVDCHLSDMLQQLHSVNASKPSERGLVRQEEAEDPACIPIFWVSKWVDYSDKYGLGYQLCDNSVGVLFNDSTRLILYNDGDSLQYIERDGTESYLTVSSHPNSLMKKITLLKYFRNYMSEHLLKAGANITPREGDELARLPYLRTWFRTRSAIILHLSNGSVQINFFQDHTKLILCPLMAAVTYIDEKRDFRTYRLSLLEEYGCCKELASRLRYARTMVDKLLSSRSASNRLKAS
Sfp PPTase inh: Sfp phosphopantetheinyl transferase inhibition. Q9F4F7. Biochemical Sfp PPTase activity, qHTS. AID 1490. 310,000 tested, 3.5% active. Potency, µM, for inactives: largest response in the series, negative = inhibition, hits mostly inhibitors;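 also: the enzyme is Sfp with the accession as filed and its product quenches rhodamine fluorescence; 0% = enzyme reaction without inhibitor and -100% = no enzyme wells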
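With Hepes-Na pH 7.6 buffer containing 10 mM MgCl2, Sfp (15 nM) modified BHQ-2-YbbR (12.5 uM) using rhodamine-CoA (5 uM). Two reads 30 minutes apart at 525/598 nm yielded each well's rate.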
HP1b chromo inh: HP1-beta chromodomain-methylated histone interaction inhibition; P83916; AlphaScreen HP1-beta / biotin-H3K9me3 peptide binding; Potency, µM (top dose mostly 114 µM), for the others: at the top dose activity change, negative = inhibition, hits mostly inhibitors; 390,000 tested, 0.56% active; AID 540317; also: nearly all actives have a fitted effect of over 70% in size
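HP1-beta protein (50 nM final) preincubated 30 min at room temperature with biotinylated H3(1-18)K9me3 peptide (50 nM) in PBS pH 7.4, 0.01% Tween-20, then compound added for 30 min. AlphaScreen streptavidin donor/nickel chelate acceptor beads (10 ug/mL final), 30 min dark, luminescence read.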
* = called active by the depositor; ? = inconclusive; . = no result shown; [ ] = dose if it differs, or a comment. Calls follow the shape of the dose curve; as a rule, active = well fitted curve in the direction sought with a large enough effect; inconclusive = small, poorly fitted or top-dose-only effect, or another doubt; inactive = no such curve, though single readings can be large; an effect the other way counts as inactive or inconclusive. Potency is read from the fitted curve at half-maximal effect.

SMILES | BAZ2B inh | G9a inh | JMJD2A Tudor | PLK1 PBD block | Sfp PPTase inh | HP1b chromo inh
COc1cc(OC)c(/C=N/NC(=O)c2ccncc2)c(OC)c1 | 9% | 3% | 4µM* | ? | -11% | 16%
COc1ccc2nc(NC(=O)Cc3ccc(OC)c(S(=O)(=O)N4CCOCC4)c3)sc2c1 | -8% | 79µM* | -11%[11.4 µM] | ? | 16% | -23%
O=[N+]([O-])c1ccc(SCc2c(F)cccc2Cl)nc1 | ? | . | 56µM* | -6% | -21% | -21%
CCC(CO)Oc1cc(NCc2cccc(OC)c2)c2ncn(C(C)C)c2c1 (stereo not given) | . | . | ? | -10% | . | 15%
CCOC(=O)c1cnc2ccc(C)cc2c1Sc1ccccc1C(=O)OC | -7% | 7% | ? | 27µM* | -5% | 2%
C=CCNC(=S)/N=c1/scc(C)n1C | -3% | -8% | 9% | -15% | 15% | 40%
Cc1ccc(/C=C/C(=O)N2CCCC(C(N)=O)C2)o1 (stereo not given) | 15% | 56µM* | -2% | 1% | 18µM* | 14%
CNc1ncnc2c1ncn2[C@H]1C[C@H](O)[C@@H](CO)O1 | . | 43%[59 µM] | . | . | 18% | .
C#CCOCCOCCOCCNc1nc(N2CCN(C(=O)[C@H](CCC(=O)O)n3cc([C@@H](N)CO)nn3)CC2)nc(N2CCN(C(=O)[C@H](CCC(=O)O)n3cc([C@@H](N)CCSC)nn3)CC2)n1 | . | . | 79µM* | -13% | . | 7%
COc1cc(/C=C/C(=O)OCC(=O)Nc2ccc(S(N)(=O)=O)cc2)ccc1O | -11% | -5% | -15%[11.4 µM] | 13µM* | 9% | -15%
O=C(NCc1ccco1)c1cccc2c1C(=O)c1ccc(N3CCC(Cc4ccccc4)CC3)cc1S2(=O)=O | . | . | -20% | ? | . | 30%
CCN(CC)S(=O)(=O)c1ccc(C(=O)OCn2nnc3ccccc3c2=O)cc1 | -2% | 21%[12.7 µM] | -21% | 2% | 8% | 19%
CC(=O)Nc1ccc2nc(-c3ccccn3)[nH]c2c1 | ? | ? | 56µM* | -4% | 50µM* | 12%
Cc1ccc(-c2nnc3ccc(SCC(=O)OCc4ccccc4)nn23)cc1 | . | . | 12%[57.1 µM] | . | . | 12%[57 µM]
CNC(=S)N1CCN(c2ccc([N+](=O)[O-])cc2)CC1 | -35% | 8% | -22% | -17% | 14% | -3%
COc1ccc2sc(NC(=O)c3ccco3)nc2c1 | ? | 7.1µM* | ? | -11% | -2% | 15%
Nc1c(C(=O)c2ccccc2)sc(Nc2ccc(Cl)c(Cl)c2)c1C(=O)Nc1ccccc1 | 25µM* | 13µM* | 45µM* | . | . | ?
CN(C)S(=O)(=O)c1ccc2c(c1)N(CC(=O)N1CCCCC1)CCS2 | -6% | 14%[59 µM] | -21% | . | . | 4%[57 µM]
CC(=O)NC(C)(c1ccccc1)c1nc(/C=C/c2ccccc2)cs1 (stereo not given) | . | . | . | -9% | . | .
COc1ccc(C(c2nnnn2Cc2cccs2)N2CCN(c3ccc(F)cc3)CC2)cc1OC (stereo not given) | ? | ? | 45µM* | 21µM* | -3% | ?
Cc1ccc(-n2cc(C(C)(C)C)[nH]c2=S)cc1 | ? | -12%[2.33 µM] | 45µM* | -16% | -13% | ?
COc1cc(C2C(C#N)=C(N)OC3=C2C(=O)CC(C)(C)C3)cc2c1OCO2 (stereo not given) | . | . | ? | -12% | . | 1%
CSc1ccc(/C=N\Nc2nncn2N)cc1 | -8% | ? | -18% | -3% | 79µM* | 32%
CCOC(=O)CSc1nnnn1-c1cccc2ccccc12 | 13% | 10µM* | 12% | -8% | -2% | 75%
COc1cc(/C=N\n2nnnc2N)ccc1OCc1ccc(F)cc1 | -1% | 0%[59 µM] | -18% | -8% | -18% | 25%
SMILES | BAZ2B inh | G9a inh | JMJD2A Tudor | PLK1 PBD block | Sfp PPTase inh | HP1b chromo inh
COc1ccc(OC(=O)COc2ccc(C)cc2)cc1 | -5% | 155% | 0% | -10% | 13% | 71%
COc1cc(/C=N/NC(=S)N/N=C/c2cc(OC)c(OC)c(OC)c2)cc(OC)c1OC | -23% | ? | ? | 4% | 4% | 26%
CCN1C(=O)/C(=C\c2nc3ccccc3c(=O)n2CC)c2ccccc21 | 45µM* | 63µM* | 16µM* | -17% | -9% | ?
COC(=O)/C=C1/S/C(=N/NC(=O)c2ccccc2)NC1=O | -39%[57.1 µM] | ? | -1% | 1% | 6% | 23%
COc1cc(SC)ccc1C(=O)NC1CCCCC1 | 3% | 1.1µM* | 8% | -4% | -1% | 36%
Cn1cc(CCNC(=O)CC2C(=O)NCCN2Cc2cccc(Oc3ccccc3)c2)cn1 (stereo not given) | -33% | 35µM* | ? | ? | 0% | 27%
O=C(Cn1cc(S(=O)(=O)Cc2cccc(Cl)c2)c2ccccc21)Nc1ccccc1C(F)(F)F | -12% | -2%[59 µM] | -1% | . | . | 18%
O=Cc1ccccc1OCCOc1ccc([N+](=O)[O-])cc1 | -15% | -1% | -29% | 27µM* | -8% | -12%
CCn1c(C)c(C)c2cc(C(=O)NCC(C)c3ccccc3)ccc21 (stereo not given) | -37% | -33%[59 µM] | ? | . | . | -8%
Cc1ccc(N/C(=N/S(=O)(=O)c2cccs2)c2ccccc2)c(C)c1 | -1% | 9% | -6% | 2% | 4% | 38%
S=C(NCc1ccco1)Nc1ccc(N2CCOCC2)cc1 | -6% | ? | -24%[57.1 µM] | 27µM* | -22% | -14%
CC(C)C(NC(=O)/C(=C/c1ccco1)NC(=O)c1ccc(Br)o1)C(=O)O (stereo not given) | ? | 22µM* | ? | -21% | ? | 28%
COC(=O)c1c(-c2ccc(Cl)cc2)noc1N1CCN(c2ccc(OC)cc2)CC1 | 0% | -41%[59 µM] | -8% | . | . | 17%[57 µM]
Cc1cc(=O)n2[nH]c(NCc3ccc(F)cc3)nc2n1 | -21% | -41%[59 µM] | -23% | . | . | 23%
O=C(CCc1nc2ccccc2[nH]1)N1CCc2ccccc2C1 | 5% | 89µM* | -21% | ? | 5% | 14%
CCOC(=O)c1c(NC(=S)Nc2ccccc2)sc2c1CC(C)(C)SC2 | ? | 40µM* | -29% | ? | -21% | -8%
CCCN(C(=O)/C=C/c1ccc(S(=O)(=O)N(CC)CC)cc1)C1CCS(=O)(=O)C1 (stereo not given) | . | . | -4% | -1% | . | 40%
CCc1nnc(NC(=O)c2ccc(S(=O)(=O)N(CCOC)CCOC)cc2)o1 | 28µM* | 4µM* | 45µM* | -3% | ? | 42%
